According to PubChem BioAssay (NCATS):
Results filed as inconclusive are left out. Calls of active or inactive are those of the source. The call rests on the fitted dose curve; in most records, active means well fitted inhibition curve with a large enough effect; inconclusive means small, poorly fitted or top-dose-only effect; inactive means flat fitted curve, though single readings scatter.

Key:
Assay in all cases: qHTS profiling for inhibitors of Plasmodium falciparum proliferation (AID 504749); further: nearly all actives have a fitted effect of over 60% in size
Details in all cases: P. falciparum in erythrocytes, SYBR Green DNA, 72 h; series mostly up to 28.7 µM
ATS95 = test system: ATS95
How it was run: (§1)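 Fluorescence of SYBR Green-bound parasite DNA, read at 485/535 nm, served as the growth measure. Infected erythrocytes were cultured with compound 72 h; artemisinin (0.29 uM) and DMSO wells defined the normalization range.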

CP192 = test system: CP192
How it was run: as §1

CP194 = test system: CP194
How it was run: as §1

CP201 = test system: CP201
How it was run: as §1

CP203 = test system: CP203
How it was run: as §1

CP215 = test system: CP215
How it was run: as §1

CP247 = test system: CP247
How it was run: as §1

CP266 = test system: CP266
How it was run: as §1

CP268 = test system: CP268
How it was run: as §1

CP269 = test system: CP269
How it was run: as §1

CP291 = test system: CP291
How it was run: as §1

CP297 = test system: CP297
How it was run: as §1

CP305 = test system: CP305
How it was run: as §1

CP325 = test system: CP325
How it was run: as §1

DIV17 = test system: DIV17
How it was run: as §1

FAB9 = test system: FAB9
How it was run: as §1

JCK = test system: JCK
How it was run: as §1

PAD = test system: PAD
How it was run: as §1

PC49 = test system: PC49
How it was run: as §1

TAB109 = test system: TAB109
How it was run: as §1

Measured: Potency

Cc1onc(-c2c(F)cccc2Cl)c1C(=O)N[C@@H]1C(=O)N2[C@H]1SC(C)(C)[C@H]2C(=O)O
inactive: ATS95 | CP192 | CP194 | CP201 | CP203 | CP215 | CP247 | CP266 | CP268 | CP269 | CP291 | CP297 | CP305 | CP325 | DIV17 | FAB9 | JCK | PAD | PC49 | TAB109
